Laboratory results from PubChem BioAssay (Tox21).
Activity calls are given as the source filed them. Calls come from the whole dose curve; as a rule, active = well fitted activation curve with a large enough effect in the repeat runs; inconclusive = weak or mixed curves; inactive = flat fitted curve, though single readings scatter.

assay: A CellTox Green Cytotoxicity Assay to monitor cytotoxicity in HEK293 cells - 0 hour (AID 1224869); settings: CellTox Green fluorescence; series mostly up to 76.8 µM; cytotoxicity: at the top concentration; note: nearly all actives have a fitted effect of over 50% in size
Source text: National Center for Advancing Translational Sciences [NCATS]
NIH Chemical Genomics Center [NCGC]
U.S. Environmental Protection Agency [EPA]
National Institutes of Environmental Health Sciences [NIEHS]
National Toxicology Program [NTP]
Cell-based models are critical for drug discovery. Determining the natural cytotoxic effects resulting from test compounds is an essential research activity. A CellTox Green Cytotoxicity Assay to monitor cytotoxicity in real time of continues cell culture during 40 hours of the compound treatment was used to screen Tox21 10K library compounds in Hek293 cells. CellTox Green Cytotoxicity Assay is a nonlytic, homogeneous, biofluorescent method to measure cytotoxicity in cell culture after experimental manipulation. The assay system uses a proprietary asymmetric cyanine dye that is excluded from viable cells but preferentially stains the dead cell's DNA. […] Viable cells produce no appreciable increases in fluorescence. Therefore, the fluorescence signal produced by the binding interaction with dead cell DNA is proportional to cytotoxicity.
The mixture of Hek293 cell suspension and reagents were dispensed at 600cells/6 ul/well in 1536-well tissue culture treated black solid bottom plates using a Multidrop dispenser. After the assay plates were incubated at a 37 C/5% CO2 incubator for 5 hours, 23 nL of compounds dissolved in DMSO, positive and negative controls was transferred to the assay plate by a pintool work station. The plates were incubated at 37 C for 40 hours. The fluorescence intensity were measured at 0h, 8h, 16h, 24h, 32h and 40h time points using ViewLux plate reader during compound treatment.
% is set by controls: 0 for no effect and ±100 for the full control effect.

Row | SMILES | cytotoxicity
1 | CC(=O)c1cnccn1 | 17.9% (inactive)
2 | C[C@H]1[C@H](NC(=O)/C(=N/OC(C)(C)C(=O)O)c2csc(N)n2)C(=O)N1S(=O)(=O)O (stereo in doubt) | -2.68% [at 35.3 µM] (inactive)
3 | CCCCCC(C)N (stereo not given) | -3.23% [at 35.3 µM] (inactive)
4 | CC1=CCC(O)(C(C)C)CC1 (stereo not given) | -14.7% (inactive)
5 | N[C@@H](CCC(=O)O)C(=O)O | 4.36% (inactive)
6 | Cc1cc(C)c(N=Nc2c(O)c(S(=O)(=O)O)cc3cc(S(=O)(=O)O)ccc23)cc1C | 0.859% [at 6.97 µM] (inactive)
7 | CCCOC(=O)CC | 2.6% (inactive)
8 | CC[C@H]1OC(=O)[C@H](C)[C@@H](O[C@H]2C[C@@](C)(OC)[C@@H](O)[C@H](C)O2)[C@H](C)[C@@H](O[C@@H]2O[C@H](C)C[C@H](N(C)C)[C@H]2O)[C@](C)(OC)C[C@@H](C)C(=O)[C@H](C)[C@@H](O)[C@]1(C)O | -7.05% (inactive)
9 | NC(CCC(=O)O)C(=O)O (stereo not given) | 1.01% (inactive)
10 | CC[N+](CC)(CC(=O)Nc1c(C)cccc1C)Cc1ccccc1 (tested in a mixture with another compound) | 2.52% [at 35.3 µM] (inactive)
11 | NO | 2.38% (inactive)
12 | CC(=O)N1C[C@H](O)C[C@H]1C(=O)O | -9.83% [at 35.3 µM] (inactive)
13 | CCCc1nn(C)c2c(=O)[nH]c(-c3cc(S(=O)(=O)N4CCN(C)CC4)ccc3OCC)nc12 | -1.48% [at 35.3 µM] (inactive)
14 | CCN(Cc1ccccc1)c1ccccc1 | 4.51% (inactive)
15 | CCN1C=CN(C)C1C (stereo not given) | -14.5% (inactive)
16 | CC1=C(C/C=C(\C)CCC[C@H](C)CCC[C@H](C)CCCC(C)C)C(=O)c2ccccc2C1=O | -1.21% [at 35.3 µM] (inactive)
17 | Nc1ccn([C@@H]2O[C@H](CO)[C@@H](O)C2(F)F)c(=O)n1 | -2.58% [at 35.3 µM] (inactive)
18 | CC(C)(C)OC(=O)c1cccc(N)c1 | -0.777% (inactive)
19 | CCOC(=O)COc1cc(-n2ncc(C(F)(F)F)c(C)c2=O)c(F)cc1Cl | 0.792% (inactive)
20 | CC(C)(CCC(=O)O)C(=O)O | -3.53% (inactive)

Row | SMILES | cytotoxicity
21 | COCCOC[C@H](CC1(C(=O)NC2CCC(C(=O)O)CC2)CCCC1)C(=O)Oc1ccc2c(c1)CCC2 (stereo not given in full) | -0.254% (inactive)
22 | CCCCOC(=O)CCC(C)=O | -9.22% (inactive)
23 | COc1cc2c(cc1OC)-c1cc3ccc(OC)c(OC)c3c[n+]1CC2 | -7.02% (inactive)
24 | Cc1ncc([C@@H](CCCCCCc2ccc3c(n2)NCCC3)CC(=O)O)cn1 | -5.29% (inactive)
25 | O=[N+]([O-])c1ccc(/C=N\O)o1 | -1.37% [at 35.3 µM] (inactive)
26 | Cc1ccc(C(=O)c2ccc(CC(=O)O)n2C)cc1 | -1.33% [at 35.3 µM] (inactive)
27 | COc1cc(C(=O)NCc2ccc(OCCN(C)C)cc2)cc(OC)c1OC | -7.05% [at 35.3 µM] (inactive)
28 | Cc1ccc(-c2ncc(Cl)cc2-c2ccc(S(C)(=O)=O)cc2)cn1 | 0.332% [at 35.3 µM] (inactive)
29 | CCN(CC#N)c1cccc(C)c1 | 2.65% (inactive)
30 | Cc1ccc(-c2ccccc2C#N)cc1 | -0.492% [at 35.3 µM] (inactive)
31 | C[N+]1(C)[C@@H]2CC(OC(=O)[C@H](CO)c3ccccc3)C[C@H]1[C@@H]1O[C@@H]12 (stereo not given in full) | 8.14% [at 35.3 µM] (inactive)
32 | COc1cc(-c2ccc(=O)[nH]n2)ccc1OC(F)F | 0.314% [at 35.3 µM] (inactive)
33 | Cc1nc2ccc(CN(C)c3ccc(C(=O)N[C@@H](CCC(=O)O)C(=O)O)s3)cc2c(=O)[nH]1 | 0.167% [at 35.3 µM] (inactive)
34 | CCCC(C)C(=O)OCC (stereo not given) | 1.32% (inactive)
35 | COC(=O)Nc1ccc(Cl)c(Cl)c1 | -13.7% (inactive)
36 | c1coc(CNc2ncnc3nc[nH]c23)c1 | -4.05% (inactive)
37 | O=C(O)CC(C(=O)O)S(=O)(=O)O (stereo not given) | 1.55% (inactive)
38 | C1CCC2(CCCCO2)OC1 | -4.89% (inactive)
39 | NC(=O)N1c2ccccc2CC(=O)c2ccccc21 | 3.59% [at 35.3 µM] (inactive)
40 | CCOC(=O)COC(=O)c1ccccc1C(=O)OCC | -8.37% (inactive)
